Common to all, as to format: functional
Experiment [1] deals with Plasmodium falciparum. The experiment can be described thus: GSK_TCMDC: Inhibition of Plasmodium falciparum 3D7 in whole red blood cells, using parasite LDH activity as an index of growth. Test compounds present at 2uM.
Experiment [2] relates to Plasmodium falciparum. Briefly: GSK_TCMDC: Inhibition of Plasmodium falciparum Dd2 in whole red blood cells, using parasite LDH activity as an index of growth. Test compounds present at 2uM.
The next experiment concerns HepG2. Briefly: GSK_TCMDC: Percent inhibition of human HepG2 cell line. Test compounds present at 10uM.

Each structure is given as a SMILES string. Residues, ends and D or L forms follow the SMILES beside them. *: point of attachment. Boc = CC(C)(C)OC(=O)*

Turning to `CC(Oc1ccc(Cl)cc1)C(=O)Nc1cc(C(F)(F)F)ccc1N1CCOCC1` (stereo not drawn), the Inhibition with Plasmodium falciparum [1] stood at 97%; in the experiment on Plasmodium falciparum [2], 97%; with HepG2, 14%.
Turning to `CCCCCCN1CCCN(Cc2ccc(C(=O)Nc3ccc(F)c(F)c3)cc2)CC1.O=C(O)C(F)(F)F`, the results for the Inhibition in the experiment on Plasmodium falciparum [1], in the experiment with Plasmodium falciparum [2] and in the experiment on HepG2 were 84%, 48% and 50%, respectively.
The corresponding values for `COc1ccc2c(NN=Cc3ccccc3Cl)ccnc2c1` are 99%, 46% and 10%.
Turning to `COc1ccccc1CCN1CCC(CN(C)Cc2ccc(O)c(Cl)c2)CC1`, the Inhibition stood at 100% with Plasmodium falciparum [1], 52% in the experiment on Plasmodium falciparum [2] and 19% in the experiment with HepG2.
With `COc1cccc(CCc2cccc(CNC(C)=O)c2)c1`, the Inhibition in the experiment with Plasmodium falciparum [1] is listed as 88%; in the experiment with Plasmodium falciparum [2] it was 0%; in the experiment with HepG2 it was 2%.
For the compound `CCOCn1c(-c2ccccc2)cc2c3c(N)nc(N)nc3ccc21`, the Inhibition is 91% in the experiment with Plasmodium falciparum [1], 66% with Plasmodium falciparum [2] and 62% in the experiment with HepG2.
Taken in the same sequence, the figures for `O=C(CSc1nc(-c2ccccc2Cl)ns1)Nc1cccc(F)c1` were 93%, 81% and 0%.
Taken in the same sequence, the figures for `N=C(N)CCN(Cc1ccc(Cl)cc1)c1ccc(Cl)cc1` were 96%, 92% and 22%.
The corresponding values for `CC(C)(C)c1ccc(CN2CCCCC(NC(=O)c3cc(-c4ccccc4F)cs3)C2)cc1.O=C(O)C(F)(F)F` (stereo not drawn) are 100%, 99% and 6%.
For `CC1CCCCC1N(C)C1CCN(CCCNC(=O)C=Cc2ccccc2Cl)CC1` (stereo not drawn), the Inhibition in the experiment with Plasmodium falciparum [1] is listed as 100%; with Plasmodium falciparum [2], 14%; in the experiment on HepG2 it was 30%.
The corresponding values for `Cn1cccc1CCNCc1ccc(-c2cccc(-c3nc4cc(F)ccc4[nH]3)c2)cc1.O=C(O)C(F)(F)F` are 93%, 43% and 0%.
The corresponding values for `O=C(O)C(F)(F)F.c1ccc(CCNCc2cccc(-c3ccccc3CNCc3ccc4c(c3)OCO4)c2)nc1` are 90%, 80% and 41%.
Taken in the same sequence, the figures for `O=C(Nc1ccc(-c2ccc(-c3nc4ccccc4[nH]3)cc2)cc1)Nc1ccc(Cl)c(Cl)c1` were 100%, 100% and 68%.
Turning to `N#Cc1ccc(NC(=O)N2CCCN(CCCCCNC(=O)/C=C/c3ccc(Cl)c(Cl)c3)CC2)cc1`, the Inhibition with Plasmodium falciparum [1] came out at 100%; in the experiment on Plasmodium falciparum [2], 4%; with HepG2 it was 32%.
With `COC(=O)CC[C@H](NC(=O)[C@H](C)NC(=O)OC(C)(C)C)C(=O)OC` (Boc-Ala-Glu(OMe)-OMe), the Inhibition turned out to be 95% with Plasmodium falciparum [1], 0% with Plasmodium falciparum [2] and 12% in the experiment on HepG2.
In the case of `Cl.O=[N+]([O-])c1ccc(C(O)CNCCc2ccccc2)cc1OCc1ccccc1` (stereo not drawn), the Inhibition in the experiment on Plasmodium falciparum [1] worked out at 94%; in the experiment with Plasmodium falciparum [2], 67%; in the experiment on HepG2 it was 0%.
With `COc1cc(Nc2nccn3c(-c4ccsc4)cnc23)cc(OC)c1OC`, the figures for the Inhibition in the experiment on Plasmodium falciparum [1], in the experiment with Plasmodium falciparum [2] and with HepG2 were 93%, 78% and 26%, respectively.
With `Cc1ccc(N2CCN(CCCCNC(=O)c3ccc(NC(=O)c4ccc(Cl)cc4)cc3)CC2)c(C)c1`, the figures for the Inhibition in the experiment on Plasmodium falciparum [1], with Plasmodium falciparum [2] and in the experiment on HepG2 were 95%, 20% and 30%, respectively.
The corresponding values for `COc1ccc(N2C(=O)c3c(c4ccccc4n3C)C2c2ccccc2O)cc1` (stereo not drawn) are 96%, 91% and 32%.
Taken in the same sequence, the figures for `COc1cc2nc(N3CCN(C(=O)c4ccc(N(C(=O)OC(C)(C)C)C(=O)OC(C)(C)C)cc4)CC3)nc(N)c2cc1OC` were 96%, 19% and 12%.
The corresponding values for `Cl.Nc1c2c(nc3cc(NC(=O)c4ccc([N+](=O)[O-])cc4)ccc13)CCCC2` are 100%, 58% and 11%.
For `CC(C)C(=O)n1ncc2c3c(N)nc(N)nc3ccc21`, the Inhibition with Plasmodium falciparum [1] is recorded as 87%; with Plasmodium falciparum [2], 3%; in the experiment with HepG2, 0%.
Taken in the same sequence, the figures for `CNc1c2c(nc3ccc(NC(=O)CCCCCCc4ccccc4)cc13)CCCC2.Cl` were 100%, 82% and 0%.
Taken in the same sequence, the figures for `COc1ccc2nccc([C@@H](O)CN3CCC(NCc4ccc5c(c4)nnn5C(C)C)CC3)c2c1.O=C(O)C(=O)O` were 100%, 40% and 15%.
Take `CC(C)CC1(C(=O)OC(C)(C)C)CC(C(=O)OC(C)(C)C)C(c2cccs2)N1C(=O)c1ccc(C(C)(C)C)cc1` (stereo not drawn): the figures for the Inhibition with Plasmodium falciparum [1], in the experiment on Plasmodium falciparum [2] and in the experiment with HepG2 were 100%, 100% and 21%, respectively.
In the case of `O=C(c1ccc(-c2cccc(-c3nc4cc(F)ccc4[nH]3)c2)cc1)N1CCCCC1CN1CCC(O)C1` (stereo not drawn), the values for the Inhibition in the experiment on Plasmodium falciparum [1], with Plasmodium falciparum [2] and with HepG2 were 91%, 0% and 11%, respectively.
Taken in the same sequence, the figures for `Cl.O=c1cc(NCCCNCc2cc(Br)cs2)[nH]c2ccccc12` were 85%, 5% and 11%.
The corresponding values for `CN1CCN(CC(=O)Nc2cccc(-c3ccc(-c4nc5cc(C(F)(F)F)ccc5[nH]4)s3)c2)CC1` are 100%, 95% and 36%.
As for `COc1ccc(N2CCN(CCCCNC(=O)c3ccc(NC(=O)c4ccc(Cl)c(Cl)c4)cc3)CC2)c(OC)c1`, the Inhibition is given as 100% in the experiment with Plasmodium falciparum [1], 98% in the experiment with Plasmodium falciparum [2] and 23% with HepG2.
For the compound `CN1CCN(c2ccnc3cc4c(cc23)N(C(=O)Nc2ccc(-c3ccncc3)c3ccccc23)CC4)CC1.Cl`, the Inhibition in the experiment with Plasmodium falciparum [1] is recorded as 100%; in the experiment with Plasmodium falciparum [2], 97%; in the experiment with HepG2, 10%.
Taken in the same sequence, the figures for `O=C(N[C@H]1CCN(CCc2ccc(O[C@H]3CCNC3)cc2)C1)c1ccc(Cl)c(Cl)c1.O=C(O)C(F)(F)F` were 96%, 5% and 18%.

For the origin of these results see ChEMBL document CHEMBL1157539, “Thousands of chemical starting points for antimalarial lead identification” (Nature, 2010).
